The results in this text go back to PubChem BioAssay AID504329 (Southern Research Specialized Biocontainment Screening …, 2011).

Structures are written as SMILES. Out of some 340,000 compounds screened, about 1,000 (0.29%) were called active. Rule as the data show it: inconclusive = inhibition above about 27% without an active follow-up result; inactive = below that. These entries were drawn from the full list. Entries with a potency or affinity are not part of this list.

This test is described as follows: NS1A inhibition, H1N1 influenza, cell based functional assay (AID 504329). The conditions noted are these: percent inhibition, at 12.5 µM, stronger effect = higher value.
What is called inhibition is the relative decrease from the control value, in per cent. Take `COc1cccc(N2CCN(C(=S)Nc3ccccc3)CC2)c1`: the inhibition is 4.19% (inactive). For the molecule `COc1ccc(CCNC(=O)COC(=O)c2ccc(C)s2)cc1`, the inhibition was -10% (inactive).

On to `COc1ccc(C(CNC(=O)C2CC(=O)N(Cc3ccc(C)cc3)C2)N(C)C)cc1` (configuration not stated), for which the inhibition was -3.01% (inactive). The figure for `O=C(NCCc1ccc(F)cc1)C1CCCCC1` is 2.71% (inactive); for `CCOC(=O)C1CCCN(C(=O)COc2ccc(N(C)S(=O)(=O)c3ccc(F)cc3)cc2)C1` (configuration not stated) it is -23.6% (inactive). Then `Cc1nnc(SCC(=O)Nc2ccc(Cl)cn2)n1Cc1ccccc1`, with 1.7% (inactive).

Regarding `CCOC(=O)Nc1n[nH]c(NC(=O)OCC)c1[N+](=O)[O-]`, the inhibition is 8.99% (inactive).

For the molecule `CN1/C(=C\C=Nc2ccc3ccccc3c2)C(C)(C)c2ccccc21`, the inhibition was 2.41% (inactive). Then `CO/N=C/C=C1/N(C)c2ccccc2C1(C)C`, with 11.6% (inactive); and `CN1/C(=C\C=Nc2ccccc2)C(C)(C)c2ccccc21`, with -3.07% (inactive); and `CN1/C(=C\C=N\O)C(C)(C)c2ccccc21`, with -7.5% (inactive).

On to `Cc1ccc(-c2nc(CNC(=O)c3cc(C)on3)cs2)cc1`, for which the inhibition was -7.61% (inactive). Take `O=C(N/N=C/c1ccccc1)C1CCCN1C(=O)c1cc([N+](=O)[O-])cc([N+](=O)[O-])c1` (configuration not stated): the inhibition is -6.49% (inactive). Turning to `CNS(=O)(=O)c1cccc(C(=O)OCc2cc(=O)n3cc(Br)ccc3n2)c1`, the inhibition is 1.47% (inactive). Then `CCCCCSc1cc(OC)c(CCN)cc1OC`, with 15.3% (inactive). Consider `CCCCCSc1cc(OC)c(CCN(C)C)cc1OC`, for which the inhibition was 10.3% (inactive).

As for `NC(=O)NCc1cccs1`, the inhibition is -4.81% (inactive). The figure for `CC(C)N(Cc1nc2ccccc2[nH]1)C(C)C` is -21.7% (inactive); for `O=C(O)COCc1nc2ccccc2[nH]1` it is -15.3% (inactive). The figure for `CCn1c(SCC(=O)Nc2nccs2)nnc1-c1cccnc1` is -5.86% (inactive); for `COc1cc(NC(=O)c2cc([N+](=O)[O-])ccc2NC(=O)CNCc2ccccn2)cc(OC)c1` it is -1.96% (inactive). The figure for `O=C(CN1CCN(c2ccccn2)CC1)Nc1ccc([N+](=O)[O-])cc1C(=O)Nc1ccccc1F` is 12% (inactive). On to `O=C(CNC1CCCCC1)Nc1ccc([N+](=O)[O-])cc1C(=O)Nc1ccccc1F`, for which the inhibition is -6.89% (inactive). The figure for `COc1ccc(NC(=O)c2cc([N+](=O)[O-])ccc2NC(=O)CNC2CCCCC2C)c(OC)c1` (configuration not stated) is -6.01% (inactive); for `CCn1c(=O)c([N+](=O)[O-])c(NC2CCS(=O)(=O)C2)c2ccccc21` (configuration not stated) it is -2.22% (inactive); for `CC(C)C(c1nnnn1C(C)(C)C)N1CCC(Cc2ccccc2)CC1` (configuration not stated) it is -3.35% (inactive). Consider `CCCN(CCC)Cc1c(C(=O)N/N=C/C(C)=C\c2ccccc2)nnn1-c1nonc1N`, for which the inhibition is 6.9% (inactive). As to `COc1cc(/C=C(\NC(=O)c2ccccc2)C(=O)NC(C(=O)O)c2ccccc2)cc(OC)c1OC` (configuration not stated), the inhibition is 2.4% (inactive). Turning to `CC(C)COCc1ccc(O)c2ncccc12`, the inhibition is 1.04% (inactive). Then `Cc1ccccc1-c1nn[nH]n1`, with -2.96% (inactive).

In the case of `Cc1ccc([N+](=O)[O-])c2cccnc12`, the inhibition is -5.17% (inactive).

In the case of `Cc1cccc(NCc2ccc(O)c3ncccc23)c1`, the inhibition is -1.23% (inactive). The figure for `Cc1ccc(NCc2ccc(O)c3ncccc23)cc1` is -2.47% (inactive); for `O=[N+]([O-])c1ccc(O)c2cccnc12` it is -3.9% (inactive); for `c1ccc2c(-c3nn[nH]n3)cccc2c1` it is -2.59% (inactive). Then `Cc1ccccc1NCc1ccc(O)c2ncccc12`, with 11.8% (inactive); and `Cc1ccccc1Nc1nc(-c2cccnc2)nc2ccccc12`, with -4.04% (inactive); and `CCOc1ccccc1-n1c(O)c(C=NCCCn2ccnc2)c(=O)[nH]c1=O`, with 3.36% (inactive). Regarding `CN1CCC(N(C)C(=O)c2ccccc2F)CC1`, the inhibition was 17.7% (inactive).

As to `CN1CC2=Cc3ccccc3OC23Oc2ccccc2C=C3C1`, the inhibition was 3.84% (inactive). Turning to `O=C(CCCOc1ccccc1)Nc1cccc(S(=O)(=O)N2CCCCC2)c1`, the inhibition was -17.5% (inactive). The figure for `CCN1CCN(C(=O)CS(=O)(=O)Cc2nc(-c3cccc(OC)c3)oc2C)CC1` is -5.29% (inactive). The figure for `NC(=O)C1CCN(S(=O)(=O)Cc2ccccc2Cl)CC1` is 4.51% (inactive); for `COc1ccc(CNC(=O)c2cc(C)nn2-c2ccccc2)cc1` it is 0.54% (inactive).

With `COC(=O)c1ccc(Cn2nc(-c3ccccc3)ccc2=O)cc1`, the inhibition was -6.12% (inactive). The figure for `O=C1OCC(c2ccccc2)=C1c1ccccc1[N+](=O)[O-]` is -4.03% (inactive); for `COCCn1ccc2c(OCC(=O)NCCc3ccccc3)cccc2c1=O` it is -4.46% (inactive); for `COCc1ccc(O)c2ncccc12` it is 2.78% (inactive). As to `Oc1ccc(Cl)c2cccnc12`, the inhibition was -4.63% (inactive).

`CCCOCc1ccc(O)c2ncccc12`: the inhibition is -7.06% (inactive). Then `Oc1ccc(F)c2cccnc12`, with 3.59% (inactive); and `Cc1ccsc1C1CC(=O)NC2=C1C(=O)CC(C)(C)C2` (configuration not stated), with -0.46% (inactive); and `Cc1ccc(CNC(=O)C2CCC(=O)N(CCc3cccc(F)c3)C2)s1` (configuration not stated), with 11.3% (inactive). Take `O=C(Nc1c2c(nn1-c1cccc(Cl)c1)CS(=O)(=O)C2)c1ccc2c(c1)OCO2`: the inhibition was 0.57% (inactive).

Take `Cc1nn(-c2ccccc2)c(C)c1/C=N/NC(=O)c1ccccc1O`: the inhibition was 6.87% (inactive). The figure for `Cc1nn(-c2ccccc2)c(N2CCCC2)c1/C=N/NC(=O)c1cc2ccccc2cc1O` is 2.95% (inactive). On to `Cc1ccc(-c2cc(C(=O)N/N=C/c3c(C)nn(-c4ccccc4)c3C)[nH]n2)cc1`, for which the inhibition is 11.2% (inactive).

For the molecule `Cc1nn(-c2ccccc2)c(C)c1/C=N/NC(=O)c1cc(O)cc(O)c1`, the inhibition is -10.7% (inactive). As for `Cc1nn(-c2ccc(F)cc2)c(Cl)c1/C=N/NC(=O)c1ccc(O)cc1`, the inhibition was 9.96% (inactive). The figure for `Cc1nn(-c2ccccc2)c(C)c1/C=N/NC(=O)c1cc(-c2ccccc2)n[nH]1` is -0.6% (inactive); for `COc1ccc(-c2nc(CS(=O)CC(=O)N3CCN(C)CC3)c(C)o2)cc1OC` (configuration not stated) it is -3.22% (inactive). Then `COc1ccc(CCCc2nnc(SCC(=O)Nc3cc(C)c(C)cc3Br)o2)cc1`, with -5.67% (inactive); and `O=C(CS(=O)(=O)Cc1ccccc1)N1CCN(C(=O)c2ccco2)CC1`, with -6.89% (inactive). The figure for `Cc1ccc(S(=O)(=O)N/N=C(\c2ccccc2)c2cccnc2)cc1` is -2.16% (inactive); for `COc1ccccc1-n1cc2c([N+](=O)[O-])cc([N+](=O)[O-])cc2n1` it is 41.1% (inactive); for `CNc1c([N+](=O)[O-])cnn1-c1ccccc1Cl` it is -8.09% (inactive). Take `COc1ccc(C(=O)Nc2nc(-c3ccc([N+](=O)[O-])cc3)c(-c3ccc(OC)cc3)s2)cc1`: the inhibition was -6.06% (inactive). For the molecule `Nc1nn(-c2ccccc2)nc1C(=O)OCc1ccccc1F`, the inhibition was 1.7% (inactive). For the molecule `CC(=O)c1sc(NC(=O)c2ccc(Cl)cc2)nc1C`, the inhibition is 0.95% (inactive). With `CC1CN(c2ccc([N+](=O)[O-])cc2C(=O)N2CCOCC2)CC(C)N1` (configuration not stated), the inhibition was -4.9% (inactive). As for `CC(=O)Nc1cccc(NC(=O)CSc2nnc3ccc(-c4cccnc4)nn23)c1`, the inhibition is 2.74% (inactive).

Turning to `CCOc1ccc2c(c1)-c1c(ssc1=S)C(C)(C)N2`, the inhibition is 21.5% (inactive). On to `CC1(C)Nc2ccc(O)cc2-c2c1ssc2=S`, for which the inhibition was 19% (inactive). Then `CC1CCCN(C(=O)CNC(=O)c2cccs2)C1` (configuration not stated), with -11.6% (inactive); and `O=Cc1ccc(Cl)c(Cl)c1`, with -13.3% (inactive); and `COc1ccc(C)cc1NCC(=O)Nc1ccc(C(C)(C)C)cc1`, with -0.26% (inactive).

`O=C(CSc1nccc2ccccc12)N1CCN(c2ccccn2)CC1`: the inhibition was 9.51% (inactive). As for `O=C(COc1cccc2ccccc12)N1CCN(c2ccccn2)CC1`, the inhibition was 0.39% (inactive). The figure for `Cc1cccc(OCC(=O)NCC(=O)N/N=C/c2cc(Br)ccc2OCc2ccccc2)c1` is 9.61% (inactive); for `COc1cc(OC)c2ccc(=O)oc2c1C(CCN1CCCCC1)c1ccc(N(C)C)cc1` (configuration not stated) it is 9.04% (inactive).

Take `COc1cc(O)c(C(CCN2CCCC2)c2ccc(N(C)C)cc2)c(OC)c1` (configuration not stated): the inhibition is 26.1% (inactive).

With `COc1cc(OC)c2ccc(=O)oc2c1C(CCN1CCCC1)c1ccc(N(C)C)cc1` (configuration not stated), the inhibition is 21.8% (inactive). For the molecule `COc1ccc(C(CCN2CCN(c3ccccc3)CC2)c2c(O)cc(OC)cc2OC)cc1` (configuration not stated), the inhibition was 15.3% (inactive). Consider `NC(=O)CCN1CCN(C(=O)c2ccc3nc(Cc4cccc(Cl)c4)oc3c2)CC1`, for which the inhibition was -5.64% (inactive). Then `CCOC(=O)c1c(NC(=O)COC(=O)Cc2n[nH]c(=O)c3ccccc23)sc(C(=O)N(C)C)c1C`, with -4.28% (inactive). As to `O=[N+]([O-])c1ccccc1N/N=C\c1ccccc1Cl`, the inhibition is 1.01% (inactive).

Take `COc1ccccc1/C=N\Nc1ccccc1[N+](=O)[O-]`: the inhibition was 9.18% (inactive). Then `CCCOc1ccc(/C=N/Nc2ccc(C(=O)O)cc2)c(OCCC)c1`, with 10.8% (inactive); and `CCCOc1ccc(/C=N/Nc2ccccc2[N+](=O)[O-])c(O)c1`, with 3.15% (inactive); and `CCOc1ccccc1/C=N/Nc1ccccc1[N+](=O)[O-]`, with 28.9% (inactive).

In the case of `O=[N+]([O-])c1ccc(N/N=C/c2c[nH]c3ccccc23)cc1`, the inhibition is 7.03% (inactive).

For the molecule `Cc1cccc(NC(=O)Cn2nc(-c3ccco3)ccc2=O)c1C`, the inhibition is 0.81% (inactive). Then `COC(C[C@H](O)C[C@@H](O)[C@H](C)OCc1ccccc1)OC`, with -2.93% (inactive); and `CCCCOCCCNC(=S)Nc1ccc(S(=O)(=O)N2CCOCC2)cc1`, with 0.29% (inactive); and `CCCCC1=C(C(=O)OCC)C(C(=O)OCC)Oc2ccccc21` (configuration not stated), with -8.03% (inactive).

With `COc1ccc(CN(CC(=O)NCc2ccccc2)C(=O)CCC(=O)Nc2ccccn2)cc1`, the inhibition was -6.86% (inactive). For `C/C=C(\C)CN1CCC(n2nccc2NC(=O)CCCc2ccccc2)CC1`, the inhibition was -5.21% (inactive).
